Screens as filed in PubChem BioAssay.
RPL19A-GFP yeast – modulators of TOR pathway RPL19A-GFP in S. cerevisiae; S. cerevisiae RPL19A-GFP strain, flow cytometry, 3 h; stronger effect = lower value; percent response vs DMSO, % at 10 µM; 330,000 compounds, 0.3% hits;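 active means percent response vs DMSO below 50%; inconclusive means fewer than 70 events counted for the yeast strain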;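 further: median channel GFP fluorescence of the barcoded RPL19A-GFP strain; ratio of sample median GFP to plate DMSO average so 100% = DMSO; lower means less RPL19A-GFP as with rapamycin TOR inhibition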
LAP4 TOR yeast – alters LAP4-GFP fluorescence in TOR pathway yeast screen. S. cerevisiae LAP4-GFP multiplex, flow cytometry GFP, 3 h; median GFP as percent of DMSO wells. GFP response vs DMSO, % at 10 µM. 320,000 compounds, 0.34% hits;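 active means GFP response vs DMSO above a set limit, about the screen mean plus 3 SD, cut at about 150% in these data; inconclusive means under 70 cell events counted for the yeast strain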
CIT2 TOR yeast – yeast TOR pathway CIT2-GFP modulation; GFP response vs DMSO, % at 10 µM; 320,000 compounds, 0.065% hits; S. cerevisiae CIT2-GFP strain, flow cytometry, 3 h; 100 means same as DMSO wells;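 active means GFP response relative to DMSO above a set limit, near the screen mean plus 3 SD, cut at about 150% in these data; inconclusive means Fewer than 70 cells measured for a yeast strain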;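 further: ratio of well median GFP fluorescence to mean of DMSO wells on the plate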
MEP2-GFP yeast – yeast TOR pathway MEP2-GFP modulation; S. cerevisiae MEP2-GFP strain, flow cytometry GFP, 3 h; 100% = DMSO control level; GFP response vs DMSO, % at 10 µM; 330,000 compounds, 0.51% hits;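 active means GFP response versus DMSO above a set limit, roughly screen mean plus 3 SD, cut at about 180% in these data; inconclusive means fewer than 70 cells counted for a yeast strain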;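 further: median GFP fluorescence of the barcode-gated MEP2-GFP cells per well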
AGP1 TOR yeast – yeast TOR pathway AGP1-GFP modulation. S. cerevisiae AGP1-GFP multiplex flow cytometry, 3 h; GFP as percent of DMSO wells. GFP response vs DMSO, % at 10 µM. 320,000 compounds, 0.02% hits;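 active means GFP response relative to DMSO above a set limit, near screen average plus 3 SD, cut at about 150% in these data; inconclusive means fewer than 70 cells counted for the yeast strain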;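 further: median GFP channel fluorescence of the gated AGP1 strain per well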
Active calls of the source: *; ! = not confirmed by another sample; [ ] = dose if it differs, or a comment. Sampled rows, rich in hits. Any-hit rate of the full collection: about 0.92%.

`N=c1c(S(=O)(=O)c2ccccc2)cc2c(=O)n3ccccc3nc2n1Cc1cccnc1` gave RPL19A-GFP yeast 96, LAP4 TOR yeast 110, CIT2 TOR yeast 96, MEP2-GFP yeast 99 and AGP1 TOR yeast 111.
For CCOc1ccccc1NC(=O)COC(=O)COc1c(Cl)cc(Cl)c2ccc(C)nc12 the results were RPL19A-GFP yeast 96, LAP4 TOR yeast 104, CIT2 TOR yeast 95, MEP2-GFP yeast 93 and AGP1 TOR yeast 104.
Screening CCCCCC/C(C=O)=C\c1ccccc1 returned RPL19A-GFP yeast 100, LAP4 TOR yeast 96, CIT2 TOR yeast 94, MEP2-GFP yeast 92 and AGP1 TOR yeast 102.
`O=c1c2c(-c3ccc(Cl)cc3)csc2ncn1/N=C/c1cccc([N+](=O)[O-])c1O` gave RPL19A-GFP yeast 71, LAP4 TOR yeast 201*, CIT2 TOR yeast 147, MEP2-GFP yeast 575* and AGP1 TOR yeast 145.
Cc1ccc(S(=O)(=O)N2CCC(C(=O)OC(C)C(=O)NC(N)=O)CC2)cc1C (stereo unspecified) was read as RPL19A-GFP yeast 95, LAP4 TOR yeast 101, CIT2 TOR yeast 96, MEP2-GFP yeast 106 and AGP1 TOR yeast 99.
For CCOC(=O)Cn1c(CN2CCOCC2)nc2c1c(=O)[nH]c(=O)n2C the results were RPL19A-GFP yeast 93, LAP4 TOR yeast 96, CIT2 TOR yeast 112, MEP2-GFP yeast 97 and AGP1 TOR yeast 98.
N=c1c(C(=O)NC2CCCCC2)cc2c(=O)n3ccccc3nc2n1Cc1cccnc1 was read as RPL19A-GFP yeast 33*[may fluoresce violet], LAP4 TOR yeast inconclusive, CIT2 TOR yeast inconclusive, MEP2-GFP yeast 180*[may fluoresce violet] and AGP1 TOR yeast inconclusive.
`CCOC(=O)C1CCCN(S(=O)(=O)c2ccc(-c3cc(C)no3)s2)C1` (stereo unspecified) gave RPL19A-GFP yeast 93, LAP4 TOR yeast 88, CIT2 TOR yeast 91, MEP2-GFP yeast 99 and AGP1 TOR yeast 86.
For Nc1c2ccccc2nc2ccccc12 the results were RPL19A-GFP yeast 37*[may fluoresce violet], LAP4 TOR yeast 68, CIT2 TOR yeast inconclusive, MEP2-GFP yeast 206*![may fluoresce violet] and AGP1 TOR yeast inconclusive.
`COc1ccc(OC)c(NC(=O)CSc2nnc(-c3ccco3)n2-c2ccc(C(=O)O)cc2)c1` gave RPL19A-GFP yeast 37*[may fluoresce violet], LAP4 TOR yeast 95, CIT2 TOR yeast inconclusive, MEP2-GFP yeast 279*[may fluoresce violet] and AGP1 TOR yeast inconclusive.
Cc1ccc(NC(=O)CN(C)C(=O)COc2ncnc3ccc(Br)cc23)cc1 was read as RPL19A-GFP yeast 95, LAP4 TOR yeast 96, CIT2 TOR yeast 97, MEP2-GFP yeast 97 and AGP1 TOR yeast 93.
Screening CCN(CC)C(=O)c1ccc(-c2cccs2)s1 returned RPL19A-GFP yeast 85, LAP4 TOR yeast 184*, CIT2 TOR yeast 52, MEP2-GFP yeast 73 and AGP1 TOR yeast 72.
Screening COC(=O)c1ccccc1OCC(=O)NC1CCCCC1 returned RPL19A-GFP yeast 96, LAP4 TOR yeast 165*, CIT2 TOR yeast 79, MEP2-GFP yeast 99 and AGP1 TOR yeast 97.
`CCN(CC)S(=O)(=O)c1cccc(C(=O)NCC(c2ccccc2)N(C)C)c1` (stereo unspecified) gave RPL19A-GFP yeast 115, LAP4 TOR yeast 204*, CIT2 TOR yeast 79, MEP2-GFP yeast 123 and AGP1 TOR yeast 121.
Screening CCN(CC)Cc1c(C(=O)N/N=C/c2ccccn2)nnn1-c1nonc1N returned RPL19A-GFP yeast 55, LAP4 TOR yeast 90, CIT2 TOR yeast inconclusive, MEP2-GFP yeast 295*[may fluoresce violet] and AGP1 TOR yeast 19.
CCc1csc(CNC(=O)C2CCC(=O)N(Cc3cccc(F)c3)C2)n1 (stereo unspecified) was read as RPL19A-GFP yeast 91, LAP4 TOR yeast 99, CIT2 TOR yeast 100, MEP2-GFP yeast 99 and AGP1 TOR yeast 99.
Screening O=C(c1cccc(COc2ccc(Cl)cc2Cl)c1)N1CCN(c2ccccn2)CC1 returned RPL19A-GFP yeast 91, LAP4 TOR yeast 162*, CIT2 TOR yeast 87, MEP2-GFP yeast 101 and AGP1 TOR yeast 89.
OCc1ccccc1SSc1ccccc1CO was read as RPL19A-GFP yeast 89, LAP4 TOR yeast 192*, CIT2 TOR yeast 101, MEP2-GFP yeast 89 and AGP1 TOR yeast 96.
Screening COc1ccc(NC(=S)N2CCC(C(O)(c3ccccc3)c3ccccc3)CC2)cc1 returned RPL19A-GFP yeast 107, LAP4 TOR yeast 96, CIT2 TOR yeast 101, MEP2-GFP yeast 99 and AGP1 TOR yeast 100.
